# Compound activity: PubChem BioAssay, several laboratories
# In the library only some 2.7% were active in any assay of this set; here they are far more common.
# PREPL inhibitor = inhibitors of human prolyl oligopeptidase-like enzyme PREPL; Q4J6C6; recombinant PREPL, fluorescence polarization activity-based probe; inhibition, % at 5.96 µM; actives 0.68% (n = 320,000); in the data active means inhibition above about 43%;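 further: 0% = enzyme with DMSO and 100% = wells lacking enzyme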
# TMEM16A inh = blocks the mouse calcium-activated chloride channel TMEM16A; HEK293 TMEM16A/YFP iodide influx fluorescence, ionomycin; normalized B-score (activity score, 25-100; higher = stronger inhibition) at 10 µM; actives 1.2% (n = 310,000); AID 588511;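 active means ratio plate-corrected score three or more library SD toward inhibition, starting fluorescence score within five deviations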;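 further: score derived from kinetic fluorescence span divided by baseline fluorescence per well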
# FID counter = displaces DNA intercalator in HCV helicase counter-screen. DNA fluorescent intercalator displacement, fluorescence. inhibition, % at 7.9 µM. actives 0.17% (n = 290,000); in the data active means inhibition above about 37%;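 further: 0% = vehicle and 100% = reference compound; higher means more ethidium bromide displaced from hairpin DNA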
# PP5 inh = inhibitors of human protein phosphatase 5 (PP5); inhibition, % at 6.7 µM; actives 0.18% (n = 320,000); P53041; purified PP5c, OMFP substrate fluorescence; AID 1987;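 active means inhibition above the campaign's mean inhibition across all tested compounds plus 3 SD, cut at about 9.5% in these data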;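 further: 0% = DMSO only and 100% = 100 µM cantharidin control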
# TMEM16A act = activates or potentiates the mouse TMEM16A chloride channel; Q8BHY3; HEK293 TMEM16A/YFP-H148Q/I152L, iodide quench fluorescence; hits give low values; B-score at 10 µM; actives 0.3% (n = 340,000); AID 623877;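 active means fluorescence-ratio B-score plate-corrected deviation score at least 3 library SD below zero, with starting fluorescence score within 5 deviations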;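 further: channel opened by trigger with iodide after compound preincubation; score built on the fluorescence ratio of max minus min over baseline; more negative score means more quench and so TMEM16A activation or potentiation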
# PP1 counter = blocks human PP1-alpha phosphatase, a PP5 counter-screen | P62136 | purified PP1alpha, OMFP fluorescence | inhibition, % at 6.7 µM | actives 0.9% (n = 320,000);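 active means inhibition above the mean inhibition of all tested compounds plus 3 SD, computed separately for each screening campaign, cut at about 15% in these data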
# * hit, by the source's call; i = inactive; . = no result given.
SMILES,PREPL inhibitor,TMEM16A inh,FID counter,PP5 inh,TMEM16A act,PP1 counter
Cc1nnsc1NC(=O)OCc1ccc(C(F)(F)F)cc1,-23.5,i,0.2,2.0,i,16.8*
O=C(Cc1ccc(Br)cc1)Nc1cccc(-c2cn3c(n2)SCC3)c1,14.8,i,-6.7,4.1,i,-0.7
C=CCN(CC=C)CCOc1cccc(Oc2ccccc2)c1,2.9,i,8.6,4.3,i,-0.1
CCCc1[nH]n(-c2nc3ccccc3s2)c(=O)c1C=NCCCN(CC)CC,-1.8,i,-5.3,1.3,i,15.7*
CN(C)c1ccc(P(=O)(OCc2ccccc2)C(O)c2ccncc2)cc1 (stereo unspecified),27.1,25*,-17.3,-1.3,i,0.4
COc1ccc2nc(C)cc(SCC(=O)N/N=C/c3ccc(O)cc3O)c2c1,4.8,i,-3.1,-1.5,i,-0.8
Cc1ccc(C(=O)Cn2nnc(-c3cccs3)n2)cc1,-11.5,i,-14.5,4.0,i,0.4
O=C(NC1CCCCCC1)c1ccc([N+](=O)[O-])s1,.,.,.,.,i,.
N#C/C(=C(/O)CCl)c1nc2ccccc2[nH]1,50.0*,i,1.6,-1.1,i,-1.8
CCCSc1cc(N2CCCC2)nc(-c2ccccc2)n1,3.8,i,2.8,0.2,-25.8*,-0.2
COC(=O)C1CCN(C(=O)c2cc(-c3ccco3)nc3ccccc23)CC1,18.9,.,.,.,i,.
CCOC(=O)N1CCN(c2cc(NCCC(=O)O)c3c4c(onc24)-c2ccccc2C3=O)CC1,20.8,i,-23.3,4.7,-11.6*,6.6
O=C1Nc2ccccc2C1=Nc1ccc(F)cc1,3.5,i,-1.0,-0.5,i,0.5
O=C(CCSCCC(=O)NCc1ccc(F)cc1)NCc1ccc(F)cc1,-6.5,i,-4.6,1.8,i,-0.1
NC(=O)Cn1cnc2c(nnn2-c2ccc(F)cc2)c1=O,0.9,i,-2.0,-3.1,i,-2.0
O=C(O)CCCNc1cc(N2CCN(C(=O)c3ccco3)CC2)c2noc3c2c1C(=O)c1ccccc1-3,32.5,i,-50.0,5.8,i,6.8
O=C(NCCCSc1ccccc1)c1cc(Cl)ccc1O,.,100*,-14.4,.,i,.
CC(C)c1ccc(OCc2ccc(C(=O)N3CCN(c4ccccn4)CC3)cc2)cc1,20.8,100*,-7.9,3.7,i,3.9
CCCCC(CC)C(=O)Oc1ccc(O)c(C(C)(C)C)c1 (stereo unspecified),4.6,25*,-16.0,0.1,i,0.2
CCN1CCN(c2cc(C)c3cc(NC(=O)c4cccc(OC)c4)ccc3n2)CC1,17.6,i,15.0,2.4,i,-0.5
O=C(O)c1[nH]c2ccccc2c1NS(=O)(=O)c1ccc(F)cc1,-7.8,i,-20.3,0.3,-48.9*,-6.0
CCn1c(CSc2nnc(-c3cccnc3)n2-c2ccccc2C)nc2cc(C(=O)O)ccc21,49.3*,i,-52.5,-0.2,.,0.6
Cc1c(CCOC(=O)CC23CC4CC(CC(C)(C4)C2)C3)sc[n+]1CC(=O)c1ccccc1,26.0,100*,2.1,2.7,i,12.8
C=CCN1C(=O)C(CC(=O)Nc2ccc(OC)cc2)N(Cc2ccco2)C1=S (stereo unspecified),3.6,i,-5.1,2.7,-6.82*,-0.8
COc1ccc(OC)c(NC(=O)C2CCN(S(=O)(=O)c3ccc4c(c3)OCCO4)CC2)c1,2.3,i,.,-0.5,i,-1.5
SMILES,PREPL inhibitor,TMEM16A inh,FID counter,PP5 inh,TMEM16A act,PP1 counter
COc1ccc(CC(C)N2CCN(c3ccccc3OC)CC2)cc1OC (stereo unspecified),10.4,i,-2.1,-1.6,i,-0.6
Cc1ccc(Nc2nc(C(=O)N3CCC(C(=O)N4CCN(C)CC4)CC3)cs2)cc1,2.9,i,10.8,0.4,i,-5.9
COc1ccc(CNCCC(c2ccc(F)cc2)c2ccc(OC(C)C)cc2)cc1OC (stereo unspecified),-1.9,i,37.8*,3.9,i,2.6
CCOc1ccc(-n2c(SCC(=O)Nc3ccc(Br)cc3)nc3n[nH]c(C)c3c2=N)cc1,4.0,i,-3.9,2.6,i,16.9*
O=C1/C(=C\c2ccc3c(c2)OCO3)CCC/C1=C/c1ccc2c(c1)OCO2,6.5,i,-5.7,1.8,i,2.3
O=C(c1ccccc1)N1CCC(c2nc(-c3ccc(S(=O)(=O)NCC4CCCO4)cc3)no2)CC1 (stereo unspecified),8.8,25*,-12.8,1.4,i,-2.8
COc1ccccc1C1c2ccc3ccccc3c2Oc2ncn(CCN(C)C)c(=N)c21 (stereo unspecified),-15.7,i,13.5,1.6,i,1.9
C#CCOCCOCCOCCNc1nc(N2CCN(C(=O)[C@H](CCC(=O)O)n3cc(C(N)[C@H](C)CC)nn3)CC2)nc(N2CCN(C(=O)[C@H](Cc3cc4ccccc4[nH]3)n3cc(C(N)[C@H](C)CC)nn3)CC2)n1 (stereo partly specified),9.0,i,11.7,1.9,.,1.9
C#CCn1c(=NC(=O)c2ccc(S(=O)(=O)N3CCCc4ccccc43)cc2)sc2cc(S(N)(=O)=O)ccc21,-10.9,i,-1.0,0.3,i,15.6*
O=C(NCc1ccco1)C1CCN(C(=O)c2ccc(Cl)cc2)CC1,1.4,.,.,0.8,i,-3.1
CCOC(=O)N1CCN(S(=O)(=O)c2ccc3c(c2)CCN3C(=O)C2CC2)CC1,9.7,i,-17.0,-2.0,-18.4*,1.9
Nc1c(N(CCC2=CCCCC2)C(=O)Cc2ccccc2F)c(=O)[nH]c(=O)n1Cc1ccccc1,7.4,.,.,1.0,i,1.1
CC1CCN(S(=O)(=O)c2ccc3c(c2)CC(C)N3C(=O)C2CCC2)CC1 (stereo unspecified),19.7,25*,-42.2,-0.2,i,-0.9
O=C(c1ccc(Br)cc1)N1CCN(c2ncccn2)CC1,8.0,i,.,-1.7,i,-0.9
C#CCOCCOCCOCCNc1nc(N2CCOCC2)nc(N2CCN(C(=O)[C@H](Cc3ccc(O)cc3)n3cc([C@@H](N)C(C)CC)nn3)CC2)n1 (stereo partly specified),7.3,i,18.7,2.7,i,1.1
COC(=O)C(Nc1ccccc1Cl)(c1cc(C)c(O)c(C)c1)C(F)(F)F (stereo unspecified),0.5,100*,-11.6,2.8,i,3.8
CCCOc1ccc(C(=O)NNC(=S)NC(=O)c2ccccc2)cc1,6.1,100*,-47.3,-1.2,i,0.0
O=C(Nc1ccc(Br)cc1)C1OCCc2ccccc21 (stereo unspecified),-9.3,i,-8.0,2.9,i,-3.5
Cc1c(C(=O)Oc2cccc3ccccc23)cnn1-c1ccccc1,22.6,100*,-12.9,2.2,i,-1.9
COc1cc(O)c(CC=C(C)C)c(O)c1C(=O)CCc1ccc(O)cc1,0.9,i,.,8.3,i,0.4
O=C(O)c1ccc(C[n+]2c(-c3ccccc3)csc2Nc2ccccc2)cc1,-1.0,i,-11.8,2.6,i,2.9
c1coc(CNc2ncnc3nc[nH]c23)c1,-3.2,i,4.5,0.4,i,1.2
CCN(CC)Cc1c(C(=O)N/N=C/c2ccc(OCc3ccccc3C)cc2)nnn1-c1nonc1N,24.0,i,14.0,3.6,i,16.4*
CC(C(=O)Nc1ccc(S(=O)(=O)N2CCOCC2)cc1)N(c1ccccc1)S(C)(=O)=O (stereo unspecified),1.9,i,-10.7,-0.7,-9.97*,-2.5
CCc1cc(-c2[nH]ncc2-c2ccc(OC)cc2)c(O)cc1O,-6.7,i,-4.3,5.7,i,2.4
